Assay [1] can be described thus: growth inhibition of DIPG glioma cells, dose response, cell-based, SU-DIPG-XVII, MIPE5.0, CellTiter-Glo, qHTS (AID 1347060).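 For AC50: cells exposed to compound for 48 hours before viability readout.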 The following applies: SU-DIPG-XVII viability, CellTiter-Glo ATP luminescence. On the technique in general: In ATP-based viability assays light output follows the ATP content of the culture.
Assay [2] in a line: growth inhibition of DIPG glioma cells, dose response, cell-based, SU-DIPG-XIII, MIPE5.0, CellTiter-Glo, qHTS (AID 1347064; cut-off not given, nearly all actives have AC50 up to about 23 µM;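 for AC50: cells exposed to compound for 48 hours before the viability read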). The following applies: SU-DIPG-XIII viability, CellTiter-Glo ATP luminescence.
Assay [3] is described as follows: viability loss in pontine glioma line – cell-based, SU-DIPG-XXV, MIPE5.0, CellTiter-Glo, qHTS, dose response (AID 1347065).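 Note: cells exposed to compound for 48 hours before ATP readout.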 To be noted: CellTiter-Glo ATP luminescence.
Assay [4] can be described thus: JHH-DIPG-1 glioma cell viability, MIPE5.0 library, CellTiter-Glo luminescence, qHTS (AID 1347067).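 Note: cells exposed to compound for 48 hours before readout.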 The following applies: JHH-DIPG-1 glioma viability, CellTiter-Glo ATP luminescence.
Assay [5] can be described thus: SU-DIPG-XXV glioma cell viability, MIPE5.0 library, qHTS (AID 1347068; cut-off not given, nearly all actives have IC50 up to about 30 µM;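 for IC50: cells exposed to compound for 48 hours before viability readout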). In general terms: qHTS replaces the single test concentration by a dilution series.

Each structure is given as a SMILES string. Inconclusive results are not listed. The source made the active and inactive calls. Unless noted, no cut-off is given here; in the data, nearly all actives have AC50 up to about 26 µM.

By AC50 is commonly meant the concentration giving half of the maximal activity seen. Consider `COc1cc(N2CCC(O)CC2)ccc1Nc1cc(Nc2ccccc2S(=O)(=O)C(C)C)c2cc[nH]c2n1`, for which the AC50 in assay [1] was 23.5 µM (active); in assay [2], 10.5 µM (active); in assay [3] it was 7.42 µM (active); in assay [4], 16.6 µM (active). The result in assay [5] was inactive.

In the case of `Cc1ccc(NC(=O)Nc2nnc(Sc3ncnc4cc(OCCCN5CCOCC5)ccc34)s2)cc1`, the AC50 in assay [1] is 2.95 µM (active); in assay [2] it was 2.63 µM (active); in assay [3], 1.86 µM (active); in assay [4], 2.35 µM (active). Moreover, the compound was classed as inactive in assay [5].

Broadly, the IC50 is the concentration needed to halve the response being measured. Regarding `CNC(=O)CCc1cc(-c2ccc(-c3ccc(C(F)(F)F)cc3)cc2)n(-c2ccc(N3CCNCC3)cc2)n1`, the AC50 in assay [1] is 5.25 µM (active); in assay [2] it was 7.42 µM (active); in assay [3], 2.63 µM (active); in assay [4] it was 3.72 µM (active). For the same compound, in assay [5], the IC50 was 9.34 µM (active).

As for `Cc1ncc(NC(=O)c2cccc(C(F)(F)F)c2)cc1-c1cnc(OC2CCOCC2)c(N2CCOCC2)c1`, the AC50 was 9.34 µM (active) in assay [1], 5.25 µM (active) in assay [2], 14.8 µM (active) in assay [3] and 4.68 µM (active) in assay [4]. For the same compound, the IC50 in assay [5] is 18.6 µM (active).

Consider `CC(C)(O)C1CCC(Nc2ccc3ncc(-c4cccc(C(F)(F)F)c4)n3n2)CC1` (stereo not given), for which the AC50 in assay [1] is 7.42 µM (active); in assay [2], 18.6 µM (active); in assay [3], 13.2 µM (active); in assay [4] it was 10.5 µM (active). The IC50 in assay [5] was 8.33 µM (active).

Regarding `Cc1[nH]c(/C=C2\C(=O)Nc3ccc(F)cc32)c(C)c1C(=O)NC[C@H](O)CN1CCOCC1`, the AC50 is 13.2 µM (active) in assay [1], 18.6 µM (active) in assay [2], 7.42 µM (active) in assay [3] and 16.6 µM (active) in assay [4]. Further, in assay [5], the outcome was inactive.

For the compound `NC(CC1c2ccccc2Oc2ccccc21)(C(=O)O)C1CC1C(=O)O` (stereo not given), the compound was classed as inactive in assay [1], in assay [2], in assay [3], in assay [4] and in assay [5].

For the compound `Clc1cccc(-c2ccc(-c3nnc(CCCc4ccc5cccnc5n4)o3)cc2)c1`, the outcome in assay [1], in assay [2], in assay [3], in assay [4] and in assay [5] was inactive.

Consider `O=C(CCCCCCC(=O)N/N=C/c1ccc(N(c2ccccc2)c2ccccc2)cc1)NO`, for which the AC50 in assay [1] was 20.9 µM (active); in assay [2], 20.9 µM (active); in assay [3], 14.8 µM (active); in assay [4], 11.8 µM (active). Besides, the compound was classed as inactive in assay [5].

Consider `CN1C(=O)N[C@@H](Cc2c[nH]c3c(Cl)cccc23)C1=O`, for which the call in assay [1], in assay [2], in assay [3], in assay [4] and in assay [5] was inactive.

`CO[C@@H](C)Cn1c(=O)n(C)c2cnc3ccc(-c4cncc(C(C)(C)O)c4)cc3c21`: the half-maximal activity concentration (AC50) in assay [1] was 0.934 µM (active); in assay [2], 1.86 µM (active); in assay [3], 0.59 µM (active); in assay [4], 1.05 µM (active). Also, the IC50 in assay [5] is 1.48 µM (active).

Turning to `CN(C)C1CCN(C(=O)c2ccc(NC(=O)Nc3ccc(-c4nc(N5CCOCC5)nc(N5CCOCC5)n4)cc3)cc2)CC1`, the AC50 in assay [1] was 0.332 µM (active); in assay [2], 0.833 µM (active); in assay [3] it was 0.295 µM (active); in assay [4] it was 0.417 µM (active). Also, the IC50 in assay [5] is 0.742 µM (active).

On to `Cc1ccc(-c2ccc3ncc4c(c3n2)n(C2CCN(C(=O)[C@H](C)O)CC2)c(=O)n4C)cn1`, for which the AC50 is 0.468 µM (active) in assay [1], 0.186 µM (active) in assay [2], 0.186 µM (active) in assay [3] and 0.372 µM (active) in assay [4]. For the same compound, the IC50 in assay [5] was 0.417 µM (active).

With `Cc1ccc(NC(=O)c2ccc(CN3CC[C@H](N(C)C)C3)c(C(F)(F)F)c2)cc1Nc1nccc(-c2cncnc2)n1`, the AC50 in assay [1] is 10.2 µM (active); in assay [2] it was 14.4 µM (active); in assay [3], 16.2 µM (active); in assay [4], 11.5 µM (active). Further, in assay [5], the compound was classed as inactive.

In the case of `Cc1ccccc1-n1nc(-c2c(-c3ccc(F)cc3)nn3c2NC[C@@H](CO)C3)ccc1=O`, the result in assay [1], in assay [2], in assay [3], in assay [4] and in assay [5] was inactive.

For `Cc1cc(OCCCc2c3n(c4c(-c5c(C)nn(C)c5C)c(Cl)ccc24)[C@H](C)CN(c2cn(C)c4ccc(C(=O)O)cc24)C3=O)cc(C)c1Cl`, the AC50 is 0.833 µM (active) in assay [1], 5.25 µM (active) in assay [2], 0.468 µM (active) in assay [3] and 9.34 µM (active) in assay [4]. Also, the IC50 in assay [5] is 3.72 µM (active).

In the case of `Cc1ncsc1-c1ccc([C@H](C)NC(=O)[C@@H]2C[C@@H](O)CN2C(=O)[C@@H](NC(=O)COCCCOCCNC(=O)C[C@@H]2N=C(c3ccc(Cl)cc3)c3c(sc(C)c3C)-n3c(C)nnc32)C(C)(C)C)cc1`, the half-maximal activity concentration (AC50) is 0.132 µM (active) in assay [1], 0.209 µM (active) in assay [2], 0.0742 µM (active) in assay [3] and 0.0525 µM (active) in assay [4]. In addition, the IC50 in assay [5] was 0.332 µM (active).

For the compound `CC(C)c1cc(CNc2nc(Nc3cc(C4CC4)[nH]n3)cc(N3CCN(C)CC3)n2)on1`, the AC50 in assay [1] was 0.186 µM (active); in assay [2], 0.166 µM (active); in assay [3], 0.0833 µM (active); in assay [4] it was 0.468 µM (active). In assay [5], the IC50 was 0.525 µM (active).

Turning to `C=CC(=O)N1CCC(Oc2cc3c(Nc4ccc(Cl)c(Cl)c4F)ncnc3cc2OC)CC1`, the AC50 in assay [1] is 6.61 µM (active); in assay [2], 5.25 µM (active); in assay [3] it was 3.32 µM (active); in assay [4], 5.25 µM (active). Further, the IC50 in assay [5] is 16.6 µM (active).

For `C=CC(=O)Nc1cccc(Oc2nc(Nc3ccc(N4CCN(C)CC4)c(F)c3)nc3[nH]ccc23)c1`, the AC50 in assay [1] was 2.63 µM (active); in assay [2], 5.25 µM (active); in assay [3], 1.86 µM (active); in assay [4] it was 9.34 µM (active). For the same compound, the IC50 in assay [5] is 0.833 µM (active).

In the case of `CC1(C)CN(C(=O)c2ccc(-c3cccc4nc(NC(=O)C5CC5)nn34)cc2)C1`, the outcome in assay [1], in assay [2], in assay [3], in assay [4] and in assay [5] was inactive.

As for `CN(Cc1ccc(/C=C/C(=O)NO)cc1)CC12CC3CC(CC(C3)C1)C2`, the AC50 in assay [1] was 0.833 µM (active); in assay [2] it was 0.372 µM (active); in assay [3], 0.263 µM (active); in assay [4] it was 0.332 µM (active). Moreover, in assay [5], the half-inhibitory concentration (IC50) was 2.95 µM (active).

The record behind these values is PubChem BioAssay.
